Results taken from PubChem BioAssay (NCATS).
Inconclusive results are not listed. Active and inactive are the calls of the source. Unless noted, calls come from the whole dose curve.

How the values were obtained:
[1] = target: Lysosomal acid glucosylceramidase (Homo sapiens) (UniProt P04062); test: Glucocerebrosidase-p2 (AID 348; in the data active = potency below about 10 µM; note: potency is the fitted concentration of half-maximal effect); settings: purified GBA, blue fluorogenic substrate, 40 min
In short: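 Compounds titrated from 0.6 nM upwards against 0.2 nM enzyme in pH 5.9 citric acid/KH2PO4, taurocholate, tween-20; blue fluorogenic substrate 80 uM, 40 min room temperature, stopped and read Ex 365/Em 440 for AC50.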

[2] = target: Cytochrome P450 1A2 (Homo sapiens) (UniProt P05177); test: p450-cyp1a2 (AID 410); settings: recombinant CYP1A2, luciferin-ME demethylation, luminescence; series mostly up to 57 µM; note: potency is the fitted concentration of half-maximal effect;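 for activity change, negative = inhibition: -100% = full effect of reference inhibitor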
In short: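 Inhibition was calculated relative to 57 uM furafylline (full inhibition). The reaction used human CYP1A2 at 20nM with Luciferin-ME at its Km, 100uM, driven by an NADPH-regenerating system for 60 min at room temperature.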

[3] = target: Glucocorticoid receptor (Homo sapiens) (UniProt P04150); test: GR-EFC Redistribution (AID 451); settings: CHO-K1 GR-EFC translocation, beta-gal luminescence, 2 h; note: potency is the fitted concentration of half-maximal effect
In short: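 CHO-K1 cells stably expressing nuclear-localized β-gal enzyme acceptor and GR fused C-terminally to the enzyme donor fragment; ligand-driven nuclear translocation restores β-gal by complementation. Compounds titrated up to 46 uM final, 2 h at 37 °C; luminescence read.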

[4] = target: Mitogen-activated protein kinase 10 (Mus musculus) (UniProt Q61831); test: JNK3 AlphaScreen Assay (AID 530; active = well fitted curve in either direction with a large enough effect, not every such curve was filed as active;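 note: kinase came from lysate of stimulated human HepG2 cells; signal reports phosphorylation of biotinylated GST-cJun 1-79 at Ser73 with 10 µM ATP; % is set by controls: 0 for no effect and ±100 for the full control effect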); settings: JNK3 lysate, c-Jun phosphorylation; series mostly up to 57.1 µM
In short: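 JNK3 came from HepG2 lysates pre-activated with IL-1beta and TNF-alpha and phosphorylated biotinylated GST-cJun (1-79) at 10 uM ATP, pH 7.6, room temperature. Compounds were titrated. AlphaScreen signal used anti-phospho-cJun (Ser73) antibody.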

[5] = target: 3',5'-cyclic-AMP phosphodiesterase 4B (Homo sapiens) (UniProt Q07343); test: qHTS Assay for Inhibitors of PDE-IV (AID 607; active = well fitted activation curve with a large enough effect in the main read-out, with a control signal flat, not every such curve was filed as active; note: % of control where 0% means no effect); settings: HEK293 ACTOne CNG channel cells, membrane potential fluorescence; series mostly up to 22.9 µM
In short: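 Cell-based read-out of cAMP via a modified cyclic nucleotide-gated channel and membrane potential dye (535/590 nm) in HEK293 cells expressing PDE4 endogenously. Compounds tested up to 22.9 uM final; 100 uM RO 20-1724 reference.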

[6] = qHTS Assay for Lipid Storage Modulators (AID 1519); settings: Drosophila S3 cells, BODIPY lipid droplet/cell ratio, laser cytometry, cells loaded with oleic acid; for activity change, negative = inhibition: at 57.5 µM (top of the series)
In short: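 Cells seeded at 5,000 per well were treated with compounds over a concentration series and loaded with oleic acid (400 uM, as added). Lipid droplet fluorescence (488 nm excitation, 500-530 nm channel) was read by laser-scanning cytometry and normalized to 20 uM Triacsin C.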

[7] = Primary qHTS for small molecule stabilizers of the endoplasmic reticulum resident proteome: Secreted ER Calcium Modulated Protein (SERCaMP) assay (AID 1508630; active = well fitted curve in the direction sought with a large enough effect; an effect the other way counts as inactive or inconclusive; note: % is set by controls: 0 for no effect and ±100 for the full control effect); settings: SH-SY5Y GLuc-SERCaMP (Gaussia luciferase released on ER calcium loss) secretion, thapsigargin, luminescence; series mostly up to 38.4 µM
In short: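 GLuc-SERCaMP-expressing SH-SY5Y cells, pretreated 16 h with compound, are challenged with thapsigargin to empty ER calcium stores; after 4 h, coelenterazine is added directly to the medium and luminescence is imaged.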

[8] = NFAT Signaling Pathway (AID 444; active = well fitted curve in either direction with a large enough effect, not every such curve was filed as active;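 note: carbachol stimulus at about its EC50 of 1 µM final; % is set by controls: 0 for no effect and ±100 for the full control effect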); settings: Jurkat NFAT-bla M1, carbachol, beta-lactamase ratio, 5 h; at 7.69 µM (top of the series) unless noted
In short: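 Jurkat cells carrying an NFAT-driven β-lactamase reporter and co-transfected muscarinic M1 receptor were treated with compound plus carbachol (1 uM final, an EC50 level) for 5 h at 37 °C. CCF4 loading followed for 1 h at RT; 460/530 nm ratio gave %activity.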

[9] = Stat Signaling Pathway (AID 446; active = well fitted curve in either direction with a large enough effect, not every such curve was filed as active;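 note: ME-180 cervical cancer cells given 40 pM IL-6 alongside compound; SIE-controlled beta-lactamase reporter measured as 460/530 nm FRET emission ratio; % is set by controls: 0 for no effect and ±100 for the full control effect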); settings: ME-180 SIE beta-lactamase reporter, IL-6 stimulated, 5 h; at 7.69 µM (top of the series) unless noted
In short: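 Reporter line: ME-180 cervical carcinoma, SIE-beta-lactamase. Treatment: compound with 40 pM IL-6, 5 hrs, 37 C, in low-serum OPTI-MEM with 10 mM HEPES pH 7.3. Detection: 460/530 nm fluorescence.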

[10] = target: Glucocorticoid receptor (Homo sapiens) (UniProt P04150); test: GR-GFP Redistribution (AID 450;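 active = compounds whose dose series gives a full or clear partial fitted curve of increased nuclear translocation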; note: potency is the fitted concentration of half-maximal effect); settings: U2OS GR-GFP nuclear translocation, laser cytometry, 2 h
[11] = target: Cytochrome P450 3A4 (Homo sapiens) (UniProt P08684); test: qHTS Assay for Activators of Cytochrome P450 3A4 (AID 885; active = well fitted curve in the direction sought with a large enough effect; an effect the other way counts as inactive or inconclusive; note: nearly all actives have a fitted effect of over 65% in size; note: potency is the fitted concentration of half-maximal effect); settings: recombinant CYP3A4, Luciferin-PPXE luminescence, 60 min; series mostly up to 57.1 µM
In short: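 Signal was normalized against complete inhibition by 57 uM ketoconazole. The reaction used 20nM CYP3A4 with 25uM Luciferin-PPXE, 10-min compound preincubation and a 60-min NADPH-supported step at RT.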

[12] = Confirmation and Secondary Assay for Modulators of Hemoglobin Beta Chain Splicing at IVS2 654 locus (AID 910; active = well fitted curve in the direction sought with a large enough effect; an effect the other way counts as inactive or inconclusive;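 note: per-well total GFP intensity by laser scanning cytometry after 2-day treatment; % of control where 0% means no effect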); settings: HeLa EGFP-654 splicing reporter, GFP fluorescence, 48 h; series mostly up to 38.3 µM
In short: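 HeLa cells stably carrying EGFP interrupted by mutant beta-globin IVS2-654 intron (CMV-driven) were treated with compound for 2 days at 37C; corrected splicing was scored as total peak GFP intensity per well (488 nm excitation, 500-520 nm emission).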

[13] = target: Cytochrome P450 3A4 (Homo sapiens) (UniProt P08684); test: qHTS Assay for Inhibitors and Substrates of Cytochrome P450 3A4 (AID 884; active = well fitted curve in the direction sought with a large enough effect; an effect the other way counts as inactive or inconclusive; note: nearly all actives have a fitted effect of over 50% in size; note: potency is the fitted concentration of half-maximal effect); settings: recombinant CYP3A4, Luciferin-PPXE luminescence; series mostly up to 57.1 µM
In short: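 20 nM human CYP3A4 with 25 uM Luciferin-PPXE (at KM) in 200 mM KPO4, preincubated 10 min with compound; NADPH regeneration started a 60 min RT reaction. Luciferin detected by luminescence, normalized to 57 uM ketoconazole as full inhibition.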

[14] = target: Cytochrome P450 2D6 (Homo sapiens) (UniProt P10635); test: qHTS Assay for Inhibitors and Substrates of Cytochrome P450 2D6 (AID 891; active = well fitted curve in the direction sought with a large enough effect; an effect the other way counts as inactive or inconclusive; note: potency is the fitted concentration of half-maximal effect; nearly all actives have a fitted effect of over 60% in size); settings: recombinant CYP2D6, luciferin-ME EGE luminescence; series mostly up to 57.1 µM
In short: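 Human CYP2D6 (5 nM) with 30 uM Luciferin-ME EGE (at Km) in 100 mM KPO4, compound preincubated 10 min, then NADPH regeneration system for 60 min at room temperature. Luciferin read by luminescence; normalized to 1.43 uM quinidine.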

[15] = target: Ubiquitin carboxyl-terminal hydrolase 1 (Homo sapiens) (UniProt O94782); test: Inhibitors of USP1/UAF1: Pilot qHTS (AID 504865; active = well fitted curve in the direction sought with a large enough effect; an effect the other way counts as inactive or inconclusive;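 note: rhodamine fluorescence freed from ubiquitin-rhodamine substrate followed over time; top concentration of the series differs between compounds; % is set by controls: 0 for no effect and ±100 for the full control effect; nearly all actives have a fitted effect of over 35% in size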); settings: purified USP1/UAF1, Ub-rhodamine cleavage fluorescence; series mostly up to 54.9 µM
In short: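 In 50mM HEPES pH 7.8 containing 0.5mM EDTA, 1mM TCEP, 0.1 mg/ml BSA and 0.01% Tween-20, 1nM USP1/UAF1 is exposed to compound for 15 min, then Ub-Rho (150nM final) is added and fluorescence is read over time.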

[16] = Confirmation and Secondary Assay for Modulators of Hemoglobin Beta Chain Splicing at IVS2 705 locus (AID 930; active = well fitted curve in the direction sought with a large enough effect; an effect the other way counts as inactive or inconclusive;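 note: HeLa cells stably expressing the EGFP-705 splicing reporter; % of control where 0% means no effect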); settings: HeLa EGFP-705 splicing reporter, GFP fluorescence, 48 h; series mostly up to 38.3 µM
In short: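 HeLa cells stably carrying EGFP interrupted by mutant beta-globin IVS2-705 intron (CMV-driven) were seeded at 500 cells/well, treated next day with compound for 2 days at 37C; corrected splicing restores EGFP, read as total peak GFP intensity per well.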

[17] = target: Cytochrome P450 2C19 (Homo sapiens) (UniProt P33261); test: qHTS Assay for Inhibitors and Substrates of Cytochrome P450 2C19 (AID 899; active = well fitted curve in the direction sought with a large enough effect; an effect the other way counts as inactive or inconclusive; note: potency is the fitted concentration of half-maximal effect; nearly all actives have a fitted effect of over 60% in size); settings: recombinant CYP2C19, luciferin-H EGE luminescence; series mostly up to 57.1 µM
In short: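 Human CYP2C19 (5nM) with Luciferin-H EGE at 10uM (its KM) in 50mM KPO4 was preincubated with compound for 10 min at 37C. NADPH regeneration started a 60 min 37C reaction. Luciferin was read by luminescence, normalized to 57uM ketoconazole.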

[18] = measured here: cell count channel max response
[19] = measured here: lipid channel max response

Sequence of Glucocorticoid receptor (Homo sapiens) (P04150 whole entry, looked up, the tested form may be a part): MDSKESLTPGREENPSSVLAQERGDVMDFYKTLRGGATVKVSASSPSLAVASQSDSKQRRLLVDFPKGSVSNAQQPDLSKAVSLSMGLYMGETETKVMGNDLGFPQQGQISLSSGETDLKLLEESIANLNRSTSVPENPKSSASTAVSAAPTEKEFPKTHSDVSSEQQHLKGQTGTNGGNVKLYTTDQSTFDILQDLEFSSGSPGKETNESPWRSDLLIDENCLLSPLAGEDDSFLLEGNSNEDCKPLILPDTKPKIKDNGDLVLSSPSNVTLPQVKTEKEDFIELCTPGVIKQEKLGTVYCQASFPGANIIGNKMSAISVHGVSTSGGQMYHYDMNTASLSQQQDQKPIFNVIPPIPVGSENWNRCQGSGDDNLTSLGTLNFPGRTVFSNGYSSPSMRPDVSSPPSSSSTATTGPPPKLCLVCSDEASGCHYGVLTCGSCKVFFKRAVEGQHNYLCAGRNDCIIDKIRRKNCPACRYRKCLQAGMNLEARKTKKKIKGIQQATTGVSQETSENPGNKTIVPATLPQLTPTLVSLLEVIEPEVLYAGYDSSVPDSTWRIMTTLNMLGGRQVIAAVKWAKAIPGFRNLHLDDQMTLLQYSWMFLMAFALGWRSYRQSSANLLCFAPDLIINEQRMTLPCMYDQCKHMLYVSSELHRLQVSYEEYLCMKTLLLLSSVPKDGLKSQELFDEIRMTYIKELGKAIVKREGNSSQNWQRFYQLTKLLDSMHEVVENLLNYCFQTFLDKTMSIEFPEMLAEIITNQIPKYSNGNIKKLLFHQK
Sequence of Cytochrome P450 3A4 (Homo sapiens) (P08684 whole entry, looked up): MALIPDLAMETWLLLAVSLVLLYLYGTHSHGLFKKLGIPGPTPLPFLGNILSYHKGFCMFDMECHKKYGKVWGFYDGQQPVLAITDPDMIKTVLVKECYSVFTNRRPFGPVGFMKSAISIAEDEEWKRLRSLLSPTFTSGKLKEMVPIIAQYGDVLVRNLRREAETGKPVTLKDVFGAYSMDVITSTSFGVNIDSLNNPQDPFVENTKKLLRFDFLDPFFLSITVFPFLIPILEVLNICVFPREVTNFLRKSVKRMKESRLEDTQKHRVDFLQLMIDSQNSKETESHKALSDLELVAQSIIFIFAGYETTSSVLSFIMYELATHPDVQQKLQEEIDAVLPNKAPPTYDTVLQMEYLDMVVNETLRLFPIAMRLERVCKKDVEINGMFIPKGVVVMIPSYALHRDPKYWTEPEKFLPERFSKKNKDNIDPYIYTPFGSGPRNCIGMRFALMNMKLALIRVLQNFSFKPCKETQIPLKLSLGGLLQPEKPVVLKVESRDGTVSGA
Sequence of 3',5'-cyclic-AMP phosphodiesterase 4B (Homo sapiens) (Q07343 whole entry, looked up): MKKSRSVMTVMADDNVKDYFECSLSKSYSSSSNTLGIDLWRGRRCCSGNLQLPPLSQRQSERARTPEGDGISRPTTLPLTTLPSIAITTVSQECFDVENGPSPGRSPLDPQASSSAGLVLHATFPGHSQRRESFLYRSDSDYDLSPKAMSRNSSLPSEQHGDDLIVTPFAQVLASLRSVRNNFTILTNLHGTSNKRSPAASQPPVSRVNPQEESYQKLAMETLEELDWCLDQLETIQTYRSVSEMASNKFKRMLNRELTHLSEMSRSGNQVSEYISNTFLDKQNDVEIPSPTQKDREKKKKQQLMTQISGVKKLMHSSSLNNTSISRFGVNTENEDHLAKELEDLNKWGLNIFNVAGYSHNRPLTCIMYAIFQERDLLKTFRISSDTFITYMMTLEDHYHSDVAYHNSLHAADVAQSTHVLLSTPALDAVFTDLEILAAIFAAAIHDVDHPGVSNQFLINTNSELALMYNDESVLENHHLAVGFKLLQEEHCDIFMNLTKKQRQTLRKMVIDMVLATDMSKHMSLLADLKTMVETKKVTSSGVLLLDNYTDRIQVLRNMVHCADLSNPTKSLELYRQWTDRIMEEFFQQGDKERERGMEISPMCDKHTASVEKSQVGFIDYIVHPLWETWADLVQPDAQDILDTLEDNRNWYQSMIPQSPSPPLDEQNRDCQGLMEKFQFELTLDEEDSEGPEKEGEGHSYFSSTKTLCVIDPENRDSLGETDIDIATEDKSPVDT
Sequence of Lysosomal acid glucosylceramidase (Homo sapiens) (P04062 whole entry, looked up): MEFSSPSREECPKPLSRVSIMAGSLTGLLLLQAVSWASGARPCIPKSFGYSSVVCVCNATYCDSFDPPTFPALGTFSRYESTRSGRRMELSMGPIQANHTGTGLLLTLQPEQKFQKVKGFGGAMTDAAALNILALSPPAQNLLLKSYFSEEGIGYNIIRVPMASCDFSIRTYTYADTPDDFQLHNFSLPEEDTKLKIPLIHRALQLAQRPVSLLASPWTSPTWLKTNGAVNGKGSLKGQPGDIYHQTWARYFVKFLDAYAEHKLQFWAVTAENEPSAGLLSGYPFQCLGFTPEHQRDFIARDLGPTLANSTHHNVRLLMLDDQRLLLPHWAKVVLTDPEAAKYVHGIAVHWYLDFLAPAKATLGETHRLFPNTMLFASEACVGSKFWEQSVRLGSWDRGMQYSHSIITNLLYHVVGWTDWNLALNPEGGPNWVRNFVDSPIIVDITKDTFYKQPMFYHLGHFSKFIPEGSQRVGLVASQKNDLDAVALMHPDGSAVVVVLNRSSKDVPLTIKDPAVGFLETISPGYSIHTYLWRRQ
Sequence of Cytochrome P450 2D6 (Homo sapiens) (P10635 whole entry, looked up): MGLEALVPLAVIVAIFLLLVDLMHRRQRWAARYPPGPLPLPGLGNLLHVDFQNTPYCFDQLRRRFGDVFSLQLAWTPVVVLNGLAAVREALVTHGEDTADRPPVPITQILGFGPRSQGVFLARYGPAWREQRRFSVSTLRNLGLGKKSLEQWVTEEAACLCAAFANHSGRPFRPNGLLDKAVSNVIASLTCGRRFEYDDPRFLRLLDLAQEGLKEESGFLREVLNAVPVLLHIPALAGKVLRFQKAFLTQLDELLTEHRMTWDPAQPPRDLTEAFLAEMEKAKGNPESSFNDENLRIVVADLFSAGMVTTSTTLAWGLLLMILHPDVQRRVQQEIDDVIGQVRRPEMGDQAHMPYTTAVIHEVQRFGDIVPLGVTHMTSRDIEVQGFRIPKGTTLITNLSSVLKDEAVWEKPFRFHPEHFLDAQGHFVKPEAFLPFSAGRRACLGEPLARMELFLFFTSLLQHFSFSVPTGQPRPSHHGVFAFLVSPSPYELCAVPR
Sequence of Cytochrome P450 1A2 (Homo sapiens) (P05177 whole entry, looked up): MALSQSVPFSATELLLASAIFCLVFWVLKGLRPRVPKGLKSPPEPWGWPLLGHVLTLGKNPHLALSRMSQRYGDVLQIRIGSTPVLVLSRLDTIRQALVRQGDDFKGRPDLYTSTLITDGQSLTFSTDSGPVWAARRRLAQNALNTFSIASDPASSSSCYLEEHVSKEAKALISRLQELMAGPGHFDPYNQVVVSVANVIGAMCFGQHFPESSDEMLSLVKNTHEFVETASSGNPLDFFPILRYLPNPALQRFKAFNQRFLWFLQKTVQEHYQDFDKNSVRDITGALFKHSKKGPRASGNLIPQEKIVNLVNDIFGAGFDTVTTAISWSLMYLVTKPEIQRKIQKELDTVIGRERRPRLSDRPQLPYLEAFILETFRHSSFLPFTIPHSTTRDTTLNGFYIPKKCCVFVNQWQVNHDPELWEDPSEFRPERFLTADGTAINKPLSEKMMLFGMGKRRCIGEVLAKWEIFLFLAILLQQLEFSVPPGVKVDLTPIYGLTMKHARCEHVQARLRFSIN
Sequence of Ubiquitin carboxyl-terminal hydrolase 1 (Homo sapiens) (O94782 whole entry, looked up): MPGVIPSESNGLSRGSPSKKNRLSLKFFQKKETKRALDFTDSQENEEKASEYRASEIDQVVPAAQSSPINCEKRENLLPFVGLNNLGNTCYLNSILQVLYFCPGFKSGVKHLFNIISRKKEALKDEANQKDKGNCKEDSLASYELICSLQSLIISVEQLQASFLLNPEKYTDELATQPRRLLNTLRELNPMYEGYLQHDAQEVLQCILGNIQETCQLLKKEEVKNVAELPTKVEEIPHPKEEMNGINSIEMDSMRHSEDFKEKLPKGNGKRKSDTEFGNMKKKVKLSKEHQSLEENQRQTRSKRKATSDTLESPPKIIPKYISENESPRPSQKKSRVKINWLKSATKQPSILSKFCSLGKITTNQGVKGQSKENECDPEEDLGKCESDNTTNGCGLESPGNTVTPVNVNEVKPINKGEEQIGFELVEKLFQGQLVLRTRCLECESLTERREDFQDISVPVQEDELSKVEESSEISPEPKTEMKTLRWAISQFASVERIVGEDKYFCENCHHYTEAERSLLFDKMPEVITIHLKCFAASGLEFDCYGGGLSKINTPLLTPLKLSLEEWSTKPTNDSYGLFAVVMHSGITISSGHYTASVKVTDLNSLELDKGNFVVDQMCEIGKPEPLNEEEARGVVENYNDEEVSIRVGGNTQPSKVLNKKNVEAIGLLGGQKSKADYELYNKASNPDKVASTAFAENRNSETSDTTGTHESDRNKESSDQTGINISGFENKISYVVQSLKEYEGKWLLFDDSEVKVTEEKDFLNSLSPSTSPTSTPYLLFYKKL
Sequence of Cytochrome P450 2C19 (Homo sapiens) (P33261 whole entry, looked up): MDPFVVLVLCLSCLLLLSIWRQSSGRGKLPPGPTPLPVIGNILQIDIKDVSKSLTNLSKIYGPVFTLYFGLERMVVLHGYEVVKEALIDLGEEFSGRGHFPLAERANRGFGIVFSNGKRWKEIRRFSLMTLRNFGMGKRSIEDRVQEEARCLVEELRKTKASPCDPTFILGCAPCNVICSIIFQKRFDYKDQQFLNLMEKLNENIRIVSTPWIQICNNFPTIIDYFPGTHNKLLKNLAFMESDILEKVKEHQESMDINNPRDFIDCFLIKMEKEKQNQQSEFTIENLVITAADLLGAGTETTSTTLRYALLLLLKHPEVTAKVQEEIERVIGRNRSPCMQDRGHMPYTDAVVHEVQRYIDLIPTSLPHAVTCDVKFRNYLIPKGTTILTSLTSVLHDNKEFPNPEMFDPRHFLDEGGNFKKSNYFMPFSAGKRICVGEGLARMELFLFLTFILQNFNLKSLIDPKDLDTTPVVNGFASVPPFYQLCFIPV

Row | SMILES | Potency [1] | Potency [2] | Potency [3] | Potency [4] | Potency [5] | activity change, negative = inhibition [6] | max response [6, 18] | max response [6, 19] | outcome [7] | activity change, negative = inhibition [8] | activity, negative = inhibition [9] | Potency [10] | Potency [11] | Potency [12] | Potency [13] | Potency [14] | Potency [15] | outcome [16] | Potency [17]
1 | O=S(=O)(c1ccccc1)N1CCC[C@@]2(CCN(Cc3cc(C(F)(F)F)cc(C(F)(F)F)c3)C2)C1 | > 11.4 µM (inactive) | inactive | > 46 µM (inactive) | inactive | inactive | 4.5% (inactive) | 17.1% | 25.2% | inactive |  |  |  |  |  |  |  |  |  | 
2 | CN(C)C(=O)c1ccc(-c2nc(NCc3cccs3)c3ccccc3n2)cc1 | > 11.4 µM (inactive) | 12.6 µM (active) | > 46 µM (inactive) | inactive |  | 12.5% (inactive) | 0.768% | 15.6% | inactive | 28.9% (inactive) | -25% (inactive) | > 46 µM (inactive) | inactive | inactive |  |  |  |  | 
3 | COCC(=O)N1CCC2(CC1)CCN(c1ncccn1)CC2 | > 11.4 µM (inactive) | inactive | > 46 µM (inactive) | inactive | inactive | 3.55% (inactive) | 11.8% | 17.5% | inactive | 16.6% (inactive) | -0.157% (inactive) |  |  |  |  |  |  |  | 
4 | COc1ccc(-c2nc3cnc(N4CCNCC4)nc3n(C)c2=O)cc1 | > 11.4 µM (inactive) | 12.6 µM (active) | > 46 µM (inactive) | inactive | inactive | 4.15% (inactive) | 15.8% | 21.9% | inactive |  |  | > 9.22 µM (inactive) | inactive |  |  |  |  |  | 
5 | O=C(c1cnccn1)N1CCC2(CCCN(C(c3ccccc3)c3ccccc3)C2)CC1 | > 11.4 µM (inactive) | 20 µM (active) | > 46 µM (inactive) | inactive |  | 0.62% (inactive) | 6.86% | 7.68% | inactive |  | 14% (inactive) |  | inactive |  | 1.58 µM (active) |  |  |  | 
6 | CS(=O)(=O)N1CCC2(CC1)CN(C(c1ccccc1)c1ccccc1)C2 | > 11.4 µM (inactive) | inactive | > 46 µM (inactive) | inactive | inactive | -2.92% (inactive) | -5.26% | -3.93% | inactive | -0.932% (inactive) | -5.62% (inactive) |  | 15.8 µM (active) |  |  | 2.51 µM (active) |  |  | 
7 | CC(C)NC(=O)N1CC[C@@]2(CCCN(S(=O)(=O)c3ccccc3)C2)C1 | > 11.4 µM (inactive) | inactive | > 46 µM (inactive) | inactive | inactive | 3.83% (inactive) | -9.01% | -4.67% | inactive | 18.4% (inactive) | 1.4% (inactive) |  | inactive |  |  |  |  |  | 
8 | COc1ccc(CNc2nc(-c3ccc(C(=O)N(C)C)cc3)nc3ccccc23)c(OC)c1 | > 11.4 µM (inactive) | 15.8 µM (active) | > 46 µM (inactive) | inactive |  | 6.93% (inactive) | -11.3% | 8.44% | inactive |  |  | > 46 µM (inactive) | inactive | inactive |  |  | inactive |  | 
9 | COC(=O)N1CCC2(CC1)CN(c1ccc(-c3ccccc3)cc1)C2 | > 11.4 µM (inactive) | 1.26 µM (active) | > 46 µM (inactive) | inactive | inactive | 5.19% (inactive) | -7.69% | 0.422% | inactive | 15.9% (inactive) | -8.46% (inactive) |  | 3.16 µM (active) |  | inactive |  |  |  | 
10 | N#Cc1cccc(NC(=O)N2CCCC3(CCN(S(=O)(=O)c4ccccc4)CC3)C2)c1 | > 11.4 µM (inactive) |  | > 46 µM (inactive) | inactive | inactive | -3.45% (inactive) | 1.48% | -1.95% | inactive |  | -2.4% (inactive) |  |  |  |  |  |  |  | 
11 | O=C(c1ccco1)N1CCC2(CCN(Cc3ccccc3)CC2)CC1 | > 11.4 µM (inactive) | inactive | > 46 µM (inactive) | inactive | inactive | -0.6% (inactive) | -0.833% | 1.54% | inactive |  | -6.84% (inactive) |  | 20 µM (active) |  | inactive | 3.98 µM (active) |  |  | 
12 | N#Cc1cccc(-c2ccc3ncnc(NCc4cccnc4)c3c2)c1 | > 11.4 µM (inactive) |  | > 46 µM (inactive) | inactive | inactive | 7.68% (inactive) | 12% | 20.4% | inactive | 21.6% (inactive) | -12.3% (inactive) | > 46 µM (inactive) |  | inactive |  |  |  | inactive | 
13 | COC(=O)N1CCC2(CC1)CN(c1ccccc1)C2 | > 11.4 µM (inactive) | inactive | > 46 µM (inactive) | inactive | inactive | -0.409% (inactive) | 4.45% | 2.93% | inactive |  | 8.16% (inactive) |  |  |  | inactive |  |  |  | 6.31 µM (active)
14 | CS(=O)(=O)N1CCC2(CC1)CN(c1ccccc1)C2 | > 11.4 µM (inactive) | 20 µM (active) | > 46 µM (inactive) | inactive | inactive | 0.887% (inactive) | 14% | 17.6% | inactive | 24.3% (inactive) | -8.44% (inactive) |  |  |  |  | 1.26 µM (active) |  |  | 
